The panel holds about 83,000 compounds, 20% with a hit somewhere; the sample as a whole holds those more often.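 For each line, cells grew in 96-well plates with the test compound present at a single concentration for 48 hours.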 A number with no mark means an inactive call. Calls of active or inactive are those of the source.

This experiment concerns SNB-75 CNS. In words: NCI-60 one-dose screen, 48 h (100 = growth as untreated, 0 = no growth, -100 = all killed). The conditions noted are these: 10 µM unless noted. As to the method: Growth inhibition of the SNB-75 human tumor cell line is measured as a screen for anti-cancer activity. Cells are grown in 96 well plates and exposed to the test compound for 48 hours. Compounds are tested at a single concentration, which is 10^-5 M for most compounds. The reported endpoint is percent growth (GI% or GIPRCNT), where numbers from 0 - 100% represent growth inhibition, and numbers from -100% - 0 represent cell death. For example, a value of 40 represents 60% growth inhibition. A value of 0 means no net growth occurred over the course of the experiment. A value of -40 indicates 40% of cells at the beginning of the experiment died by the end of the experiment. A value of -100 means all cells are dead at the end of the experiment.
NCI-60 Human Tumor Cell Lines Screen was performed using the standard one-dose NCI protocol, which is described in more detail at https://dtp.cancer.gov/discovery_development/nci-60/default.htm.
Compounds with GIPRCNT values below 10 were considered active. Activity score was based on GIPRCNT using the following formula: […]
Score is 0 for GIPRCNT values of 100 or above, 50 for GIPRCNT values of 0, and 100 for GIPRCNT values of -100.
As for `Nc1nc(Nc2cccc(F)c2)nc2ccccc12`, the growth is 56.1%.

Take `COc1ccc2sc(N(Cc3cccnc3)C(=O)c3ccc(C#N)cc3)nc2c1`: the growth is 74%.

As to `CCOc1ccc2nc(C)cc(Nc3ccc(Br)cc3)c2c1`, the growth was 89.7%.

Turning to `CC(C)C[C@H](C(=O)N[C@H](C(N)=O)C(C)C)N1CC=CCN(OCc2ccccc2)S1(=O)=O`, the growth was 69.7% [2.5 µM].

On to `CC1(O)COCCCCOc2c(CN)cccc2NC(=O)c2nc(cnc2N)-c2ccc(cc2)S(=O)(=O)C(C)(C)C1` (stereo not given), for which the growth was -60.3% (active).

On to `COc1cccc(-c2nn(C)c3sc(C(=O)NCCN4CCN(c5ccccc5F)CC4)cc23)c1`, for which the growth was 64.8%.

Consider `CN1CCN(Cc2ccc(C(=O)Nc3cncc(C#Cc4cnc5cccnn45)c3)cc2C(F)(F)F)CC1`, for which the growth was 96.9%.

On to `CNC(=O)c1cc(Oc2ccc(CC(=O)Nc3cc(C(C)(C)C)cn3C)cc2)ccn1`, for which the growth is 52.4%.

Take `O=c1oc2ccc(I)cc2c(=O)n1-c1ccc(F)cc1F`: the growth is -13.4% (active).

For the compound `Clc1ccc(Oc2ccc(Nc3ncnc4onc(-c5ccccc5)c34)cc2)c(Cl)c1`, the growth was 83.5%.

As to `CCCCC1CCc2cccc3c(SCC(=O)N(C)c4ccc(Cl)cc4)cc[n+]1c23` (stereo not given), the growth was 109%.

For `CC(=O)Nc1nc2c(s1)CCc1c-2cn(S(=O)(=O)c2ccccc2)c1-c1ccccc1`, the growth was 82.8%.

`O=c1oc2ccc(F)cc2c(=O)n1-c1ccc(Cl)cc1F`: the growth is -13.6% (active).

As to `O=C(/C=C/c1ccc(F)cc1)c1ccc(Nc2nc(NCCO)nc(Nc3ccc(Cl)cc3)n2)cc1`, the growth was 81.4%.

Regarding `COc1cc(C(=O)NN=C2c3ccccc3-c3ccccc32)cc(OC)c1OC`, the growth was 14.2%.

For the compound `N#C/C(=C\c1c(-c2ccccc2)[nH]c2ccccc12)C(=O)c1ccccc1`, the growth is 16.8%.

Consider `CCCc1c(C)c2sc(=O)[nH]c2[nH]c1=O`, for which the growth was 99.1%.

As for `C[C@@H](C(=O)NCCCC#Cc1cnc(Nc2ccc(C#N)cc2)nc1NC1CC1)N(C)C(=O)/C=C/CN(C)C`, the growth was 80.5%.

Take `COc1ccc(-c2nsc3c2NC(=O)CC3c2ccsc2)cc1` (stereo not given): the growth was 10.4%.

Regarding `COc1ccc(/C=C/C(=O)c2ccc(Nc3nc(NCCO)nc(Nc4ccc(Cl)cc4)n3)cc2)cc1`, the growth is 61.2%.

Consider `O=C1CCC(N2C(=O)c3cccc(NCCCCCCOc4ccc(Nc5nccc(Nc6ccccc6)n5)cc4)c3C2=O)C(=O)N1` (stereo not given), for which the growth is 89%.

Consider `Cc1ccc(CN2CCC(C(=O)Nc3ccc(-c4cc5ccccc5[nH]4)cc3)CC2)o1`, for which the growth is 100%.

On to `Cc1ccccc1CNC(=O)C1CN(c2ccc(Cl)cc2)N(c2ccc(Cl)cc2)C1=O` (stereo not given), for which the growth was 88%.

For the compound `CCOC(=O)C1=CN(C)C=C(C(=O)OCC)C1c1cc(Br)c(OCC)c(OC)c1`, the growth is 43.5%.

`Cn1c(/C=C(\C#N)c2ccccc2)nc2c(N3CCOCC3)nc(Cl)nc21`: the growth was -94.9% (active).

With `COc1ccccc1C(=O)O/N=C(\N)Cc1cccc2ccccc12`, the growth was 67%.

Regarding `COc1ccc(-c2nsc3c2NC(=O)CC3c2cccc(OC)c2)cc1` (stereo not given), the growth was -17.5% (active).

For `O=[N+]([O-])c1cc2c(ccc3occc32)o1`, the growth is 31.7%.

Turning to `COc1ccc2occ(C3=C(c4c[nH]c5ccccc45)C(=O)NC3=O)c2c1`, the growth was 16.6%.

Turning to `O=Cc1cc2ccccc2nc1Nc1nccs1`, the growth was 79.4%.

Turning to `Nc1cccc(Nc2cc(S(=O)(=O)O)c(N)c3c2C(=O)c2ccccc2C3=O)c1`, the growth was 82.2%.

For the compound `Fc1ccc(Oc2ccc(Nc3ncnc4onc(-c5ccccc5)c34)cc2)cc1`, the growth is 86.4%.

On to `NCCOc1ncccc1/C=C1\c2ccccc2-c2ccc(F)cc21`, for which the growth was 15.7%.

`O=c1oc2ccc(Cl)cc2c(=O)n1-c1cc(C(F)(F)F)cc(C(F)(F)F)c1`: the growth was -36.2% (active).

Turning to `O=C(O)CCC(=O)c1ccc(C2CCCCCC2)cc1`, the growth was 96.5%.

With `CC(=O)c1ccc(Nc2nc(NCCO)nc(Nc3ccc(Cl)cc3)n2)cc1`, the growth was 77.5%.

Regarding `O=C1/C(=C/c2ccc(O)cc2)COc2ccc(O)c(O)c21`, the growth is 29.6%.

For the compound `CCOc1cc2c(cc1OCC)C(c1cc(C)c(O)c(C)c1)NCC2` (stereo not given), the growth is 95.3%.

For `O=S1(=O)N(Cc2ccccc2)[C@@H](Cc2ccccc2)[C@H](O)[C@H](O)[C@H](Cc2ccccc2)N1Cc1ccccc1`, the growth is 13.3%.

In the case of `COCCN(C(=O)Cc1cccs1)C(C(=O)NCc1ccc(OC)cc1)c1ccc(C(C)C)cc1` (stereo not given), the growth was 79.7%.

The values above are taken from PubChem BioAssay (NCI).
